Results on 39 compounds are retold here after PubChem BioAssay (NCI).

The panel holds about 83,000 compounds, 20% with a hit somewhere; the sample as a whole holds those more often.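 A percent growth of 40 corresponds to 60% growth inhibition; 0 means no net growth; -100 means all cells died. Active threshold: below 10.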 Activity calls are given as the source filed them.

The assay concerns SK-MEL-2 melanoma. The assay is described as follows: NCI-60 one-dose screen, 48 h (100 = growth as untreated, 0 = no growth, -100 = all killed). The conditions noted are these: 10 µM unless noted.
Regarding `Cn1nc(C(F)(F)F)cc1-c1cc(Cl)c(OCc2ccc(Cl)cc2)c(-c2ccc(Cl)c(C(F)(F)F)c2)c1O`, the growth was -33.8% (active).

Turning to `CC(=O)O[C@H]1[C@H](CC#CC#CC[C@@H]2C[C@]3(C)[C@H]4CC=C5[C@H]6[C@@H](C)[C@H](C)CC[C@]6(C(=O)NCCN(CCN)CCN)CC[C@@]5(C)[C@]4(C)CC[C@H]3C(C)(C)[C@H]2OC(C)=O)C[C@]2(C)[C@H]3CC=C4[C@H]5[C@@H](C)[C@H](C)CC[C@]5(C(=O)NCCN(CCN)CCN)CC[C@@]4(C)[C@]3(C)CC[C@H]2C1(C)C`, the growth is 67% (inactive). With `CC(=O)c1ccc(Nc2nc(Cl)nc(Oc3c(Cl)cccc3Cl)n2)cc1`, the growth was 97.1% (inactive). For `Oc1[nH]c2ccccc2c1/C=c1/ccc2c(c1)N=C(c1ccc(C(F)(F)F)cc1)N=2` the value was 27.9% (inactive); for `Brc1cccc(-n2ncc3c(Nc4ccc(-c5nnc(-c6ccccc6)o5)cc4)ncnc32)c1`, 115% (inactive); for `CCNC(=S)N(Cc1ccccc1)Cc1ccccc1`, 98.6% (inactive). `COc1cccc(CC(C)=C(c2ccc(OCCCN(C)C)cc2)c2ccc(OCCCN(C)C)cc2)c1`: the growth was -76.5% (active).

With `N[C@@H](CO)C(=O)O`, the growth is 116% (inactive). For the compound `O=C(c1ccc(C(F)(F)F)c(Cl)c1)N(Cc1ccc(Cl)cc1)c1ccc(-c2cc(C(F)(F)F)[nH]n2)c(O)c1`, the growth was -18.3% (active). Consider `c1ccc(C(Nc2ccccn2)(c2ccccc2)c2ccccc2)cc1`, for which the growth is 74.5% (inactive).

As for `CC[C@H](Nc1nc(N)nc(N)c1Cl)c1nc2cccc(NCc3ccc(C(=O)NO)cc3)c2c(=O)n1-c1ccccc1`, the growth is 71.5% (inactive). With `N#Cc1nc(-c2ccc(Cl)cc2)cc(-c2ccc(Nc3nc(N4CCCCC4)nc(N4CCCCC4)n3)cc2)c1N`, the growth is 106% (inactive). Turning to `C#CC[C@@H]1C[C@]2(C)[C@H]3CC=C4[C@H]5[C@@H](C)[C@H](C)CC[C@]5(C(=O)NCCCCN)CC[C@@]4(C)[C@]3(C)CC[C@H]2C(C)(C)[C@H]1OC(C)=O`, the growth was 101% (inactive).

On to `Cn1nc(C(F)(F)F)cc1-c1c[nH]c(OCc2ccc(Cl)cc2)c(-c2ccc(Cl)c(C(F)(F)F)c2)c1=O`, for which the growth was -31.4% (active). Regarding `COc1ccc(NC(=O)c2ccc(C(F)(F)F)nc2Nc2ccc(Cl)cc2C)cc1Cl`, the growth is 31.9% (inactive). In the case of `O=C(Cn1nncc1CN1C(=O)CSC1=O)Nc1ccc(F)cc1`, the growth was 101% (inactive).

Take `COc1ccc(NC(=O)/C=C/c2ccc(Cl)c(Cl)c2)cn1`: the growth was 101% (inactive). For `CCCCNCC(O)c1cc(-c2ccc(C(F)(F)F)cc2)nc(-c2ccc(C(F)(F)F)cc2)c1` (centres undefined) the value was -67.1% (active). For the compound `CCCc1cc2c(cc1CN(Cc1cc3c(cc1CCC)OCO3)C(=N)OCC)OCO2`, the growth was 81.3% (inactive). `CCCNC(=S)N/N=C(\C)c1ccccn1`: the growth is 69.8% (inactive). Take `C#CC[C@@H]1C[C@]2(C)[C@H]3CC[C@@H]4[C@H]5C(C(=C)C)CC[C@]5(C(=O)NCCCN5CCN(CCCN)CC5)CC[C@@]4(C)[C@]3(C)CC[C@H]2C(C)(C)[C@H]1OC(C)=O` (some centres undefined): the growth is -18.1% (active). With `COc1cc2nccc(Oc3ccc(NC(=O)C4(C(=O)Nc5c(F)cc(F)cc5F)CC4)cc3)c2cc1Oc1ccc(N)cn1`, the growth was 81.5% (inactive).

With `COc1ccc2[nH]c(C(=O)OCc3ccc4cccc(O)c4n3)cc2c1`, the growth was -20.3% (active). Consider `CCOCC(O)(c1ccc(Cl)cc1)c1ccc(Cl)cc1`, for which the growth was 102% (inactive). For `Cc1cc(C)cc(NC(=O)Cn2nncc2CN2C(=O)CSC2=O)c1` the value was 106% (inactive); for `Cc1ccc(NC(=O)Cn2nncc2CN2C(=O)CSC2=O)cc1C`, 102% (inactive). For the compound `COC(=O)/C=C/c1cc(OC(C)=O)c2c(c1)[C@@H](C(=O)OC)[C@H](c1ccc(OC(C)=O)c(OC(C)=O)c1)O2`, the growth was 37.9% (inactive). As to `N=c1n(Cc2ccccc2)c(N)cc(=O)n1Cc1ccccc1`, the growth is 94.6% (inactive). Take `CC(C)[C@H](CN)NC[C@H](C)NS(=O)(=O)c1ccc(C(C)(C)C)cc1`: the growth is 101% (inactive).

For the compound `COc1ccc(/C(=C\c2ccc3c(c2)OCO3)C(=O)Nc2nc3ccccc3s2)cc1`, the growth is 95.2% (inactive). For `Cc1ccc(-c2cnc3sc4ccc(Cl)cc4n23)cc1` the value was 103% (inactive); for `COc1cc(C2Nc3ccccc3S2)cc(CN2CCOCC2)c1O` (centres undefined), 64.4% (inactive). Take `CC1=C(O)C(=O)C(c2c(C)cc(C)c(Br)c2C)=C(O)C1=O`: the growth is 81.6% (inactive).

Consider `CC(C)OC(=O)c1ccc([N+](=O)[O-])cc1`, for which the growth was 122% (inactive). For `COc1cc(CN2CCO[C@H](COc3cccc(F)c3)C2)ccc1Cl` the value was 31% (inactive). For `COc1cc(NC(C)CCCN)c2ncccc2c1Oc1ccc(Cl)cc1` (centres undefined) the value was 102% (inactive); for `OC(c1cc(-c2ccc(C(F)(F)F)cc2)nc(-c2ccc(C(F)(F)F)cc2)c1)C1CCCCN1` (centres undefined), -66.6% (active).

With `C=CCn1c(C)nc2cc(Nc3nc(Nc4ccc5nc(C)n(CC=C)c5c4)nc4ccccc34)ccc21`, the growth is 121% (inactive).

In the case of `Fc1ccc2c(CN3CCO[C@H](COc4cccc(Cl)c4)C3)c[nH]c2c1`, the growth is 71.1% (inactive).
